Test results from PubChem BioAssay.
For some assays here: Entries with a potency or affinity are not part of this list. Activity calls are given as the source filed them. Unless noted, no rule for the calls is given here.

Tests used:
[1] = antimalarial activity against Dd2 strain (AID 2302;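 active = growth inhibition above 50% at the single 2 µM test dose, taken to imply half-maximal potency below 2 µM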;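 also: 0% = DMSO untreated growth and 100% = chloroquine plus artemisinin killed control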); details: P. falciparum Dd2 in RBCs, LDH growth readout, 72 h; at 2 µM; stronger effect = higher value
[2] = HepG2 cytotoxicity, primary screen, cytotoxicity control for P. falciparum antimalarial project, cell-based, ATP luminescence (AID 2303;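 active = inhibition above 50%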;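 also: 0% = DMSO wells and 100% = digitonin-killed cells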); details: HepG2 viability, 24-48 h, at 10 µM, stronger effect = higher value
[3] = biological target: L-lactate dehydrogenase (Plasmodium falciparum (isolate CDC / Honduras)) (UniProt Q27743); assay: PfLDH activity inhibition – cell lysate, 3D7 strain, counter-screen for P. falciparum growth inhibition project (AID 2304);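 also: 0% = vehicle and 100% = reference inhibitor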; details: P. falciparum 3D7 crude extract, LDH APAD/NBT absorbance; at 2 µM; stronger effect = higher value
[4] = inhibition of 3D7 malaria parasite growth – strain 3D7 (AID 2306);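 also: 0% = DMSO wells and 100% = chloroquine plus artemisinin control wells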; details: P. falciparum 3D7 erythrocytic growth, LDH absorbance, 72 h; at 2 µM; stronger effect = higher value
[5] = biological target: Calcium-dependent protein kinase 1 (Plasmodium falciparum (isolate 3D7)) (UniProt P62344); assay: PfCDPK1 kinase inhibitors, biochemical, TCAMS library (AID 1159585; cut-off not given, nearly all actives have IC50 up to about 0.98 µM;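 also: inhibitors leave more ATP so luminescence rises with inhibition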); details: recombinant PfCDPK1, Kinase-Glo ATP depletion luminescence
[6] = biological target: Plasmodium falciparum protein kinase 6 (PK6, PF3D7_1337100) (UniProt Q8IDW1); assay: PfPK6 kinase inhibitors, biochemical, TCAMS library (AID 1159586); details: recombinant PfPK6, Kinase-Glo ATP depletion luminescence
[7] = biological target: Protein kinase 7 (PK7), Plasmodium falciparum 3D7 (PF3D7_0213400) (UniProt Q7YTF7); assay: inhibition of Plasmodium PK7 catalytic activity – biochemical, TCAMS antimalarial set, Kinase-Glo luminescence (AID 1159587); details: recombinant PfPK7, Kinase-Glo ATP depletion luminescence
[8] = biological target: Calcium-dependent protein kinase 4 (Plasmodium falciparum (isolate 3D7)) (UniProt Q8IBS5); assay: PfCDPK4 kinase inhibitors, biochemical, TCAMS library (AID 1159588; cut-off not given, nearly all actives have IC50 up to about 0.91 µM); details: recombinant PfCDPK4, Kinase-Glo ATP depletion luminescence
Calcium-dependent protein kinase 4 (Plasmodium falciparum (isolate 3D7)), sequence (Q8IBS5 whole entry, looked up): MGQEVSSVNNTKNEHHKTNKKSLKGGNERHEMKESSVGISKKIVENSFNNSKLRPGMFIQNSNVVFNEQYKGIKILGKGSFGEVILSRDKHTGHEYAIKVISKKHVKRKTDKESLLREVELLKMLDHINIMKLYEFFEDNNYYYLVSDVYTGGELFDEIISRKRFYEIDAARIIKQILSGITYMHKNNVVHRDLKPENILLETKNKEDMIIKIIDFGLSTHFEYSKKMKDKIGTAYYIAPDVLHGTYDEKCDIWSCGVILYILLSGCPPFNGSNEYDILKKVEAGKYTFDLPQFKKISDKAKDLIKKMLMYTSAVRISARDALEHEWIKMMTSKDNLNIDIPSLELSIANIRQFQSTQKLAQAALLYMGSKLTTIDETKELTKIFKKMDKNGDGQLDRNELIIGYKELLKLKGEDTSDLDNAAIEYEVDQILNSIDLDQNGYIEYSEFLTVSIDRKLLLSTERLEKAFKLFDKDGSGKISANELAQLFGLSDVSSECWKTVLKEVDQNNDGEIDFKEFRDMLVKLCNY

Protein kinase 7 (PK7), Plasmodium falciparum 3D7 (PF3D7_0213400), sequence (Q7YTF7 1-343): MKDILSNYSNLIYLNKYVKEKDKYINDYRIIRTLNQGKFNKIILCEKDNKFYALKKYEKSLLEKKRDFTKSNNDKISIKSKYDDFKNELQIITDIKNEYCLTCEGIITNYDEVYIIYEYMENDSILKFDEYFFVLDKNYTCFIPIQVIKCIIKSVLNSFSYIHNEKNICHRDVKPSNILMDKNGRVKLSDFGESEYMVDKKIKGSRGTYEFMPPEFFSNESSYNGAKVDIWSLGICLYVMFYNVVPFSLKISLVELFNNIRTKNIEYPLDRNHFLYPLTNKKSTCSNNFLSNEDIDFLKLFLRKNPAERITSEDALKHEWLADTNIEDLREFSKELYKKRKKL
Plasmodium falciparum protein kinase 6 (PK6, PF3D7_1337100), sequence (Q8IDW1 1-305): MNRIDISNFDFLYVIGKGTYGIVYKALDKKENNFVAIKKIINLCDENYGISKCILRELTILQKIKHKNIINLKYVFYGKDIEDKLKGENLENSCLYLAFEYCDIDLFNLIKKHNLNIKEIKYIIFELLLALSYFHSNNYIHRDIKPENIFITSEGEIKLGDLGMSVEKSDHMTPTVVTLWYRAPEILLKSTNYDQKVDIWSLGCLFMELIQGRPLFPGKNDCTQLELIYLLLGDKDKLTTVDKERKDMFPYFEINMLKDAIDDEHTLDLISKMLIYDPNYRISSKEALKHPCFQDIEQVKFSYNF
L-lactate dehydrogenase (Plasmodium falciparum (isolate CDC / Honduras)), sequence (Q27743 whole entry, looked up): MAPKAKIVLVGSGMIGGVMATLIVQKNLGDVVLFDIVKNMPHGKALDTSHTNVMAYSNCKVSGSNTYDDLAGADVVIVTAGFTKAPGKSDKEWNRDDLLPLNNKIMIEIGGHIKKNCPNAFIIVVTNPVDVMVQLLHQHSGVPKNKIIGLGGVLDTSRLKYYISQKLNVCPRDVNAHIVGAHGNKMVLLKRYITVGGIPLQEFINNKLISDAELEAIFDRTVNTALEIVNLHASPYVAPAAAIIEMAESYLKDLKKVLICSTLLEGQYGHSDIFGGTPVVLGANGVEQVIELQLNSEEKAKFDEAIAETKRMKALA
Calcium-dependent protein kinase 1 (Plasmodium falciparum (isolate 3D7)), sequence (P62344 whole entry, looked up): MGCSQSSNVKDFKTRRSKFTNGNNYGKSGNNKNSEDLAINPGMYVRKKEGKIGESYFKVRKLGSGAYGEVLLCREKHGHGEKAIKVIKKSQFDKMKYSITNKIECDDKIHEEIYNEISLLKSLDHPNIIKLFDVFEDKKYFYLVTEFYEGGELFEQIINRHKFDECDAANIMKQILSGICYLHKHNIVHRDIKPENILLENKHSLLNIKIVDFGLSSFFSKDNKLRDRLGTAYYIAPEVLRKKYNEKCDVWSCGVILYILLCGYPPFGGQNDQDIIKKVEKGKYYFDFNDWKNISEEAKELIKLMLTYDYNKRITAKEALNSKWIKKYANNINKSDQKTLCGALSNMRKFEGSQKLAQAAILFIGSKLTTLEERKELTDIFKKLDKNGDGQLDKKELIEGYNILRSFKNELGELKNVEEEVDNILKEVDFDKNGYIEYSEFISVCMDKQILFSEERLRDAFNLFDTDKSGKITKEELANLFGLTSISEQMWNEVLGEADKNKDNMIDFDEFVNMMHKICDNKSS

CCOc1ccc(C2CCN(CCCCNC(=O)c3ccc(NC(=O)c4ccc(Cl)cc4)cc3)CC2)c(CC)c1
inactive: inhibition [2] 44% | inhibition [3] -4% | outcome [5] | outcome [6] | outcome [7] | outcome [8]
active: growth inhibition [1] 64% | growth inhibition [4] 100%

O=C(Nc1cccc([N+](=O)[O-])c1)N(Cc1ccc(Cl)c(Cl)c1)C1CCNCC1
active: growth inhibition [4] 99%
inactive: growth inhibition [1] -2% | inhibition [2] 17% | inhibition [3] -2% | outcome [5] | outcome [6] | outcome [7] | outcome [8]

O=C(NC1CCN(c2ccnc3ccccc23)C1)c1ccc(OC(F)(F)F)cc1 (stereo unspecified)
inactive: inhibition [2] 35% | inhibition [3] -4% | outcome [5] | outcome [6] | outcome [7] | outcome [8]
active: growth inhibition [1] 68% | growth inhibition [4] 89%

CCCN(CCC)C(=S)N=Nc1c(O)[nH]c2ccccc12
active: growth inhibition [1] 86% | growth inhibition [4] 97%
inactive: inhibition [2] 28% | inhibition [3] -3% | outcome [5] | outcome [6] | outcome [7] | outcome [8]

O=C1NC(=S)NC1=CC=Cc1ccc([N+](=O)[O-])o1
inactive: growth inhibition [1] 30% | inhibition [2] 7% | inhibition [3] 2% | outcome [5] | outcome [6] | outcome [7] | outcome [8]
active: growth inhibition [4] 82%

COc1ccc2nc(C)cc(NN=Cc3cccc(Cl)c3)c2c1
inactive: inhibition [2] 13% | inhibition [3] 7% | outcome [5] | outcome [6] | outcome [7] | outcome [8]
active: growth inhibition [1] 100% | growth inhibition [4] 101%

O=C(NOCc1ccccc1)c1cc(Cl)ccc1O
inactive: growth inhibition [1] -1% | inhibition [2] 2% | inhibition [3] 5% | outcome [5] | outcome [6] | outcome [7] | outcome [8]
active: growth inhibition [4] 83%

CCCCC(=O)N(CCOC)Cc1ccc(-c2ccc(CNCCC)cn2)cc1
inactive: inhibition [2] 30% | inhibition [3] -3% | outcome [5] | outcome [6] | outcome [7] | outcome [8]
active: growth inhibition [1] 68% | growth inhibition [4] 99%

O=S(=O)(/C=C/c1ccccc1)N(Cc1ccc(-c2ccc(CNCCc3ccccn3)cc2)cc1)CC1CCCCN1 (stereo unspecified)
active: growth inhibition [1] 97% | growth inhibition [4] 100%
inactive: inhibition [2] 46% | inhibition [3] -4% | outcome [5] | outcome [6] | outcome [7] | outcome [8]

O=C(Nc1cccc(-c2cccc(-c3nc4ccc(C(F)(F)F)cc4[nH]3)c2)c1)Nc1ccc(F)c(F)c1F
inactive: inhibition [3] 6% | outcome [5] | outcome [6] | outcome [7] | outcome [8]
active: growth inhibition [1] 100% | inhibition [2] 71% | growth inhibition [4] 99%

COc1ccc2nccc(N3CCC(O)(CCNCc4ccc5c(n4)NC(=O)CS5)CC3)c2n1
active: growth inhibition [4] 99%
inactive: growth inhibition [1] 21% | inhibition [2] 10% | inhibition [3] 0% | outcome [5] | outcome [6] | outcome [7] | outcome [8]

N#Cc1cncc(-c2nc3c(N4CCN(c5cnccn5)CC4)cccc3n2CCNCc2ccccc2)c1
inactive: growth inhibition [1] 31% | inhibition [2] 0% | inhibition [3] 4% | outcome [5] | outcome [6] | outcome [7] | outcome [8]
active: growth inhibition [4] 99%

COc1cc(Cc2c(C)nc3nc(N)nc(N)c3c2C)c(Br)c(OC)c1OC
inactive: growth inhibition [1] -2% | inhibition [2] 44% | inhibition [3] 0% | outcome [5] | outcome [6] | outcome [7] | outcome [8]
active: growth inhibition [4] 93%

CC(C)CC(=O)N1CCNC[C@@H]1C(=O)NC1CC1
active: growth inhibition [4] 82%
inactive: growth inhibition [1] -2% | inhibition [2] -7% | inhibition [3] -4% | outcome [5] | outcome [6] | outcome [7] | outcome [8]

COc1ccc(-c2cccc(CNCc3ccc(F)cc3)c2)cc1S(=O)(=O)NCCN1CCCC1
inactive: growth inhibition [1] 16% | inhibition [2] 20% | inhibition [3] 4% | outcome [5] | outcome [6] | outcome [7] | outcome [8]
active: growth inhibition [4] 101%

O=C1CCCN1CCCNCc1cccc(-c2cccc(-c3nc4ccc(F)cc4[nH]3)c2)c1
active: growth inhibition [1] 69% | growth inhibition [4] 100%
inactive: inhibition [2] 6% | inhibition [3] -3% | outcome [5] | outcome [6] | outcome [7] | outcome [8]

N#Cc1cccc(CN2CCCN(Cc3ccc(C(=O)Nc4ccc(Cl)cc4)cc3)CC2)c1
active: growth inhibition [4] 98%
inactive: growth inhibition [1] 21% | inhibition [2] 48% | inhibition [3] 1% | outcome [5] | outcome [6] | outcome [7] | outcome [8]

O=C(C=Cc1ccc(Cl)c(Cl)c1)NCCCCCN1CCC(CCNC(=O)c2cccc3ccccc23)CC1
inactive: growth inhibition [1] -1% | inhibition [2] 17% | inhibition [3] 4% | outcome [5] | outcome [6] | outcome [7] | outcome [8]
active: growth inhibition [4] 85%

CC1(C)Cc2c([nH]c3ccccc23)C(CCCCCCCCC2=NC(C)(C)Cc3c2[nH]c2ccccc32)=N1
inactive: inhibition [3] -1% | outcome [5] | outcome [6] | outcome [7] | outcome [8]
active: growth inhibition [1] 88% | inhibition [2] 100% | growth inhibition [4] 99%

Cc1cc(-c2cc(Cl)ccc2Cl)no1
active: growth inhibition [1] 97% | growth inhibition [4] 96%
inactive: inhibition [2] 36% | inhibition [3] -8% | outcome [5] | outcome [6] | outcome [7] | outcome [8]

Cc1[nH]cnc1CSCCNC(N)=NCCCCCCCCN=C(N)NCCSCc1nc[nH]c1C
inactive: inhibition [2] 24% | inhibition [3] -10% | outcome [5] | outcome [6] | outcome [7] | outcome [8]
active: growth inhibition [1] 95% | growth inhibition [4] 96%

COc1cc(C=CC(=O)N2CCN(Cc3cccc(C)c3)CC2)ccc1OCc1c(C)noc1C
active: growth inhibition [1] 95% | growth inhibition [4] 86%
inactive: inhibition [2] 8% | inhibition [3] -4% | outcome [5] | outcome [6] | outcome [7] | outcome [8]

CCOC(=O)CC[C@H](NC(=O)c1ccc(NS(=O)(=O)c2ccc(-c3cnc(N)[nH]c3=O)cc2)cc1)C(=O)OCC
inactive: growth inhibition [1] 2% | inhibition [2] 5% | inhibition [3] 4% | outcome [5] | outcome [6] | outcome [7] | outcome [8]
active: growth inhibition [4] 95%

C[C@H](Cc1ccc(OCCCOc2ccc(C[C@@H](C)NC[C@H](O)c3cccc(Cl)c3)cc2)cc1)NC[C@H](O)c1cccc(Cl)c1
active: growth inhibition [1] 92% | inhibition [2] 99% | growth inhibition [4] 99%
inactive: inhibition [3] 0% | outcome [5] | outcome [6] | outcome [7] | outcome [8]

CN(C)CC(=O)NCC(NCCCNc1cc(=O)c2ccccc2[nH]1)c1cc(Br)cc(Br)c1 (stereo unspecified)
active: growth inhibition [4] 98%
inactive: growth inhibition [1] 2% | inhibition [2] 6% | inhibition [3] 1% | outcome [5] | outcome [6] | outcome [7] | outcome [8]

COc1cc(F)c2ncc(Cl)c(CCN3CCC(NCc4ccc5c(c4)OCCO5)CC3)c2c1
inactive: inhibition [2] 35% | inhibition [3] -7% | outcome [5] | outcome [6] | outcome [7] | outcome [8]
active: growth inhibition [1] 92% | growth inhibition [4] 97%

CCN1CCN(c2cc(C)c3cc(NC(=O)C=Cc4cccc(OC)c4OC)ccc3n2)CC1
inactive: growth inhibition [1] 38% | inhibition [2] 18% | inhibition [3] -3% | outcome [5] | outcome [6] | outcome [7] | outcome [8]
active: growth inhibition [4] 99%

CN1CCC(Oc2cc(CN3CC[C@H](NC(=O)c4ccc(Cl)c(Cl)c4)C3)ccc2I)C1 (stereo partly specified)
inactive: growth inhibition [1] 24% | inhibition [3] 1% | outcome [5] | outcome [6] | outcome [7] | outcome [8]
active: inhibition [2] 68% | growth inhibition [4] 97%

OC(CNCc1ccccc1Oc1ccccc1)c1cccc(C(F)(F)F)c1 (stereo unspecified)
inactive: inhibition [2] -1% | inhibition [3] 10% | outcome [5] | outcome [6] | outcome [7] | outcome [8]
active: growth inhibition [1] 98% | growth inhibition [4] 104%

Cc1ccc(O)cc1Nc1ccnc2ccc(C(C)(C)C)cc12
active: growth inhibition [1] 100% | growth inhibition [4] 100%
inactive: inhibition [2] 6% | inhibition [3] 3% | outcome [5] | outcome [6] | outcome [7] | outcome [8]

CC(C)(C)c1ccc2nccc(Nc3cccc(O)c3)c2c1
inactive: inhibition [2] 8% | inhibition [3] 0% | outcome [5] | outcome [6] | outcome [7] | outcome [8]
active: growth inhibition [1] 100% | growth inhibition [4] 99%

COc1ccc(OC)c(C=NNc2nc3ccccc3[nH]2)c1
active: growth inhibition [4] 99%
inactive: growth inhibition [1] 28% | inhibition [2] -6% | inhibition [3] 7% | outcome [5] | outcome [6] | outcome [7] | outcome [8]

CC(=O)CSC(C=Cc1ccc(N(C)C)cc1)=Nc1ccccc1
inactive: growth inhibition [1] 42% | inhibition [2] 38% | inhibition [3] -4% | outcome [5] | outcome [6] | outcome [7] | outcome [8]
active: growth inhibition [4] 81%

COc1ccc(-c2cnc3[nH]cc(-c4ccc(C(=O)O)c(C)c4)c3c2)cn1
active: growth inhibition [1] 99% | growth inhibition [4] 99%
inactive: inhibition [2] 23% | inhibition [3] -5% | outcome [5] | outcome [6] | outcome [7] | outcome [8]

CCN(CC)CCN(Cc1ccc(-c2ccc(C(F)(F)F)cc2)cc1)C(=O)Cn1c(CCc2cccc(F)c2F)nc(=O)c2ccc(C)cc21
active: growth inhibition [1] 58% | growth inhibition [4] 99%
inactive: inhibition [2] 39% | inhibition [3] -2% | outcome [5] | outcome [6] | outcome [7] | outcome [8]

COc1ccc(CNC2CCN(C)CC2)cc1-c1ccc(S(=O)(=O)NC2CCC2)s1
active: growth inhibition [1] 94% | growth inhibition [4] 100%
inactive: inhibition [2] 32% | inhibition [3] 5% | outcome [5] | outcome [6] | outcome [7] | outcome [8]

Cc1cc(OCC2CCN(c3ncc(C(=O)Nc4ccccc4)cc3Cl)CC2)ccc1F
active: growth inhibition [1] 87% | growth inhibition [4] 91%
inactive: inhibition [2] 27% | inhibition [3] -2% | outcome [5] | outcome [6] | outcome [7] | outcome [8]
